Laboratory results: publication PMC4336329 (PLoS ONE, 2015)
The campaign covered roughly 310,000 compounds. About 14,000 (4.5%) showed an effect of 50% or more. The effect is printed as a negative number. The full list was thinned out, with strong results kept by preference.

target: human ether-à-go-go-related gene (hERG) potassium channel (human, UniProt Q12809); experiment: primary screen, population patch clamp on CHO cells stably expressing hERG; higher = less effect of the substance
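Further: peak tail current of the secondary pulse compared with the same well before compound.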

Sequence of human ether-à-go-go-related gene (hERG) potassium channel (Q12809 whole entry, looked up): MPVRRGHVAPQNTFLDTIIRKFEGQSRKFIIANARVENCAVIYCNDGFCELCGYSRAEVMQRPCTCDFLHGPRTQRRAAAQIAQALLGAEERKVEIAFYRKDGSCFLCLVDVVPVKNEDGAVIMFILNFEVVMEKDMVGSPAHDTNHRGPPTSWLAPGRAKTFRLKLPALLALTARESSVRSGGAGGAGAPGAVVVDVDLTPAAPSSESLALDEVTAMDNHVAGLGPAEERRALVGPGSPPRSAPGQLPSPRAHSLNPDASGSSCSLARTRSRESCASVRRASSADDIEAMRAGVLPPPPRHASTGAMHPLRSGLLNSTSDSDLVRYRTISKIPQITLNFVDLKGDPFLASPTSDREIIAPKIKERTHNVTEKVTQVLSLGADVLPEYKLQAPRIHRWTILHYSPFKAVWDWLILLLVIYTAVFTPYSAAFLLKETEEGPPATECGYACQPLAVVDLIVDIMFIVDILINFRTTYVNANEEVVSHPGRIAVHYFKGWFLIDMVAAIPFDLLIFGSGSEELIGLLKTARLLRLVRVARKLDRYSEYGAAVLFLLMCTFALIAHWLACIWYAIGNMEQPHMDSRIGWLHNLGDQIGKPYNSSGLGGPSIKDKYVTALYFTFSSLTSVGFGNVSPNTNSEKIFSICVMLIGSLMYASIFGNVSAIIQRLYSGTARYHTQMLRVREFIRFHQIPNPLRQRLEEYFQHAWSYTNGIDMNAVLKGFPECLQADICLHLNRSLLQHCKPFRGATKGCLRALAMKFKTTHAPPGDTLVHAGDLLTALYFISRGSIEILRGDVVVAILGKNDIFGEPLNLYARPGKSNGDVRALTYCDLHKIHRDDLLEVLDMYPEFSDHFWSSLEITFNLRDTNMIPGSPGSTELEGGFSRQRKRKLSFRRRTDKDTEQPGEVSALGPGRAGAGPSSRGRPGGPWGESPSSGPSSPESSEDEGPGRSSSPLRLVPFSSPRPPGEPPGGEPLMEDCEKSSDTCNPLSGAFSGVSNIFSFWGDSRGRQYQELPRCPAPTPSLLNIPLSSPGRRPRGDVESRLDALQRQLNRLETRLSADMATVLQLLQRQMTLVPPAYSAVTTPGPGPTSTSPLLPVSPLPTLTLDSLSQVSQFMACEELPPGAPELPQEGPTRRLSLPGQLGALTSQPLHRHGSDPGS

| SMILES | hERG current change (%, negative = inhibition) at 10uM |
| --- | --- |
| O=C(CN1CCN(Cc2ccccc2Cl)CC1)N/N=C/c1cccs1 | -20.4% |
| O=C(Nc1nnc(-c2ccco2)s1)c1ccccc1 | 8.26% |
| O=C(NCCN1CCOCC1)c1ccc(Cl)c(S(=O)(=O)N2CCCC2)c1 | -0.109% |
| CC(C)C(=O)Nc1cccc(C(=O)Nc2ccc(S(=O)(=O)Nc3nccs3)cc2)c1 | 8.32% |
| Cc1ccc(-n2nc3c(=O)n(C(C)C(=O)NCc4ccc(Cl)cc4)nc(C)c3c2C)cc1 (stereo not drawn) | -63.5% |
| CC(C)CC(COCc1ccc(Cl)cc1)N1CCN(C(=O)c2ccc(C(F)(F)F)cc2)CCC1=O (stereo not drawn) | -44.5% |
| CC(C(=O)N1CCN(c2ccccc2)CC1)c1ccc([N+](=O)[O-])cc1 (stereo not drawn) | -42.7% |
| COc1ccc(C(=O)N2CCN(c3ccc([N+](=O)[O-])c(NCCc4ccc(OC)c(OC)c4)c3)CC2)cc1 | 4.2% |
| CC(C)(C)NC(=O)CCN(/N=C/c1ccccc1F)C1=NS(=O)(=O)c2ccccc21 | 15.7% |
| COc1ccc(CCNC(=O)c2ccc3c(=O)n(Cc4ccco4)c(=S)[nH]c3c2)cc1OC | 17.2% |
| O=C(C1CCCCN1S(=O)(=O)c1ccccc1)N1CCCCC1 (stereo not drawn) | -1.03% |
| CCN(CC)CCn1c(NCc2cccc(OC)c2OC)nc2ccccc21 | -47% |
| CC1(C)Cc2c(cnn2-c2ccc(F)cc2)C(NC(=O)CCN2CCCC2=O)C1 (stereo not drawn) | 5.01% |
| CCn1c(SCC(=O)NC(C)(C)C)nnc1-c1ccoc1C | -18.5% |
| COc1cccc2cc(C(=O)N3CCN(C(=O)c4ccccc4)CC3)c(=O)oc12 | 7.71% |
| COC(=O)c1ccc(OCC(O)CNCC(c2ccc(OC)cc2)N(C)C)c(OC)c1 (stereo not drawn) | -21.4% |
| OC(CNCCc1ccc(C(F)(F)F)cc1)COc1cccc2ccccc12 (stereo not drawn) | -36.5% |
| O=C1CCC(=O)N1CC(=O)N1c2ccccc2Sc2ccccc21 | 3.19% |
| O=C(c1ccco1)N1CCN(C(=S)NCc2ccc(F)cc2)CC1 | -53.1% |
| Cc1ccc(OC(C)C(=O)N2CC(=O)Nc3ccccc32)cc1 (stereo not drawn) | -67.7% |
| COc1ccc(C(=O)Nc2ccccc2N2CCOCC2)cc1S(=O)(=O)N1CCOCC1 | -17.8% |
| Cn1c(NC(=O)C(C)(C)Oc2ccc(Cl)cc2)cc(=O)n(C)c1=O | -15% |
| CC1(C)COC(Nc2ccc(Cl)cc2)=N1 | -35.8% |
| Cc1ccc2c(c1)c1c3n2CCN=C3CCC1.Cl | -76.3% |

| SMILES | hERG current change (%, negative = inhibition) at 10uM |
| --- | --- |
| O=C(O)c1cccc(N2C(=O)c3cccc4cccc(c34)C2=O)c1 | 12.7% |
| COCCNC(=O)CN(c1ccc(C)cc1)S(=O)(=O)c1ccccc1 | 9.01% |
| COc1cc(OC)cc(C(=O)N2CCN(c3ccccc3F)CC2)c1 | -11.6% |
| CN(C)CCOc1ccc2c(c1)Sc1ccccc1CC2=O.Cl | -64.8% |
| CN(C)CCCN(Cc1cc2cc3c(cc2[nH]c1=O)OCO3)C(=S)NCc1ccco1 | -19.2% |
| COc1ccc(OCC(O)CNCc2ccco2)cc1 (stereo not drawn) | 1.32% |
| Cc1ccc(Nc2nc(-c3ccc(F)cc3)cs2)nc1 | 17.1% |
| COc1ccc(N2CCN(CC(O)COc3ccc([N+](=O)[O-])cc3)CC2)cc1.Cl (stereo not drawn) | -62.5% |
| O=C(Cc1ccccc1)N1CCN(c2ccc([N+](=O)[O-])cc2)CC1 | -55.2% |
| COc1ccc(Cl)cc1C(=O)C1CCCN(Cc2cnc(C)s2)C1 (stereo not drawn) | -38.1% |
| CSCC(=O)N1CCCC(CO)(CCCc2ccccc2)C1 (stereo not drawn) | -4.78% |
| COC(=O)c1ccc(Cl)c(NC(=O)CN(c2ccc3c(c2)OCO3)S(C)(=O)=O)c1 | 7.68% |
| COc1ccc(CNC(=O)c2coc(=O)c3ccccc23)cc1 | -27.3% |
| CCCCNC(=O)CSc1nc2ccc(N3CCOCC3)cc2c(=O)n1CCc1ccccc1 | -19.3% |
| C/C(=N\NC(=O)CCc1ccccc1)c1ccc(Br)cc1 | 11% |
| COc1ccccc1Nc1nc(N)nc(CCl)n1 | 3.4% |
| CCc1nnc(NC(=O)CSc2nnnn2-c2cccc(C(=O)OC)c2)s1 | 8.39% |
| COc1cccc(-c2nnc(SCC(N)=O)n2-c2ccc(Cl)cc2)c1 | -9.7% |
| Cn1c(SCc2c(Cl)cccc2Cl)nnc1-c1ccc2nonc2c1 | -55.1% |
| COc1ccc(C(=O)NCCc2ccc(Cl)cc2)cc1S(=O)(=O)N1CCCCC1C (stereo not drawn) | -52.3% |
| CC1(C)Cc2c(sc3c2c(=N)n(Cc2ccco2)c(=O)n3Cc2ccccc2)CO1 | -12.5% |
| Cc1cc(SCC(=O)NN=C2CCN(C(C)C)CC2)c(C)cc1Br | -69.4% |
| CC(Cc1ccccc1)NC(=O)Cc1ccc([N+](=O)[O-])cc1 (stereo not drawn) | -17.8% |
| Cc1ccc(N2C(=O)CC(=O)NC2=O)c(C)c1 | 17.2% |

| SMILES | hERG current change (%, negative = inhibition) at 10uM |
| --- | --- |
| CC(C)C(=O)Nc1ccc2c(c1)nc(CCN1CCCCC1)n2C | -0.778% |
| Cc1onc(-c2ccccc2Cl)c1C(=O)Nc1ccc(S(=O)(=O)NCC2CCCO2)cc1 (stereo not drawn) | -10.5% |
| CCc1cccc2c(C(=O)CSc3nncn3C)c[nH]c12 | 7.69% |
| COc1ccc(OCC(=O)N/N=C/c2ccncc2)cc1 | 17.9% |
| CC(C)Cc1nc2oc3c(NCC4CCCO4)ncnc3c2c2c1CCC2 (stereo not drawn) | -35.8% |
| O=C(CCc1ccncc1)N1CCCC(Nc2ccc(F)c(F)c2)C1 (stereo not drawn) | -56% |
| O=S(=O)(c1cccs1)N1CCc2ccccc2C1 | -5.63% |
| O=S(=O)(c1ccccc1)c1nc(-c2ccco2)oc1NCc1cccnc1 | -20.1% |
| CNC(=S)Nc1cc(Cl)ccc1Oc1ccccc1 | -6.86% |
| Cc1cccc(Cn2cccc2/C=C2/C(=N)N3C=CSC3=NC2=O)c1 | -1.72% |
| Cc1cc(N)n(-c2nc(-c3cccnc3)nc3ccccc23)n1 | -27.4% |
| O=c1c2cc(NC(=S)NC3CCCCC3)ccc2nc2n1CCCCC2 | -70.2% |
| COc1ccc(Cl)cc1S(=O)(=O)N1CCC(C(=O)NCc2ccccn2)CC1 | -7.12% |
| COc1ccc(N(C(=O)c2ccc(F)cc2)C2=CC3CCC(C2)N3C)cc1.Cl (stereo not drawn) | -71.5% |
| COc1ccc(OC)c(CN2CCSCC2)c1 | 9.69% |
| Cc1ccc(C(=O)N/C(=C\c2ccc([N+](=O)[O-])cc2)C(=O)NCCc2ccccc2)cc1 | -33.8% |
| O=C(O)C(=O)O.O=[N+]([O-])c1ccc(S(=O)(=O)N(CCCN2CCOCC2)Cc2cccs2)cc1 | -70.6% |
| COc1ccc(-c2cc(CNS(=O)(=O)c3cc(OC)ccc3OC)on2)cc1 | 6.1% |
| Cc1nnc2n(c1=O)N=C(c1ccc(Cl)cc1)CS2 | 6.25% |
| CCOC(=O)/C=C1\SCC(=O)N1CC(=O)NCCOC | -10.2% |
| COc1ccc(C(=O)Nc2ccc(N3CCN(C)CC3)cc2)cc1OC | -11.9% |
| CCc1ccc(CN(C)CC(O)COc2cccc3ccccc23)cc1 (stereo not drawn) | -25.2% |
| S=C(NCc1cccnc1)Nc1ccc(Oc2ccc(Cl)cc2)cc1 | -0.652% |
| CCCCCCCC[n+]1cccc2c3ccccc3ccc21.[I-] | -84.3% |

| SMILES | hERG current change (%, negative = inhibition) at 10uM |
| --- | --- |
| O=C(CSc1nc2ccccc2c(=O)n1CCCN1CCOCC1)Nc1cccc(S(=O)(=O)N2CCCCCC2)c1 | -72.2% |
| COC(=O)C1=C(c2ccccc2)C[C@@H]2CC[C@H]1N2C(=O)NCc1cccc2ccccc12 | -12.2% |
| O=C(Nc1nnc(-c2cccs2)o1)C1CC1 | 3.93% |
| O=C(O)c1cc2cc(F)ccc2[nH]1 | 16.2% |
| O=C1CCCCCC1C1(O)C(=O)Nc2ccccc21 (stereo not drawn) | -1.78% |
| O=C1CC(C(F)(F)C(F)(F)C(F)(F)F)=Nc2ccccc2N1 | -15.1% |
| COc1cccc(NS(=O)(=O)c2ccc3c(c2)n(C)c(=O)c(=O)n3C)c1 | -6.59% |
| Cc1cccc(C(=O)Nc2ccccc2SCC(=O)Nc2ccc(C)c(Cl)c2)c1 | 28.5% |
| Cc1ccc(NC(=O)Cn2cc(C=O)c3ccccc32)cc1 | 17.5% |
| c1ccc(CN2CCc3nc4ccccc4cc3C2)cc1 | -4.62% |
| CCOc1ccccc1CNC(=O)c1ccc(NC(=O)C2=CSCCO2)cc1 | 7.72% |
| Cc1ccccc1-n1nnnc1SCC(=O)NCC1(N2CCOCC2)CCCCC1 | -24.9% |
| CCC(=O)N1CCN(c2ccc(Cl)cc2NC(=O)Cc2ccc(Cl)cc2)CC1 | -54.5% |
| COCC(=O)N=Nc1c(O)[nH]c2ccccc12 | -5.52% |
| c1ccc2[nH]c(CN3CCCCC3)nc2c1 | 1.41% |
| COc1ccc(-c2nc(CS(=O)CC(=O)NCc3cccnc3)c(C)o2)cc1OC (stereo not drawn) | -2.9% |
| NC(=O)CN1C(=O)C(=O)N(Cc2ccccc2Cl)C1=O | 8.45% |
| Cc1ccc(-n2nc3c(c2NC(=O)c2ccc(OC(C)C)cc2)CS(=O)C3)cc1 (stereo not drawn) | -12.8% |
| COc1ccc(C(=O)N/C(=C\c2cn(C)c3ccccc23)C(=O)NCCCn2ccnc2)cc1 | 26.3% |
| CC(C)(C)N(Cc1cc2ccccc2[nH]c1=O)C(=O)c1ccco1 | 8.21% |
| COc1cccc(-c2cc(C(=O)N/N=C/c3ccco3)c3ccccc3n2)c1 | -2.76% |
